The results in this text go back to PubChem BioAssay AID2110 (National Center for Advancing Translational Sciences (NCATS), 2009).

Records with an inconclusive call do not appear. A call without a number means that no potency is given here. Calls of active or inactive are those of the source. Calls come from the whole dose curve; as a rule, active = well fitted curve in either direction with a large enough effect; inconclusive = small, poorly fitted or top-dose-only effect; inactive = no such curve, though single readings can be large or run the other way.

The target of the experiment is Lysosomal alpha-glucosidase (Homo sapiens) (UniProt P10253). The experiment in a line: Confirmation of Inhibitors and Activators of Purified Human alpha-Glucosidase Using an Alternate Red Fluorescent Susbtrate. The following applies: purified enzyme, red fluorogenic substrate; series mostly up to 63.4 µM. From the text:
NIH Chemical Genomics Center [NCGC]
NIH Molecular Libraries Probe Production centers Network [MLPCN]
Assay Submitter (PI): Wei Zheng
Alpha-glucosidase is responsible for hydrolysis of terminal, non-reducing 1,4-linked alpha-D-glucose residues with release of alpha-D-glucose. It is a lysosomal hydrolase that is required for the degradation of a small percentage (1-3%) of cellular glycogen in human. Deficiency of this enzyme results in glycogen-storage disease type II (GSDII), also referred to as Pompe disease, an autosomal recessive disorder. Structurally normal glycogen is accumulated in lysosomes and cytoplasm in affected patients, primarily in muscle tissues. Excessive glycogen storage within lysosomes may interrupt normal functioning of other organelles and leads to cellular injury. […]
This is a fluorogenic enzyme assay with resorufin-alpha-D-pyranoside as the substrate and recombinant human alpha-glucosidase as the enzyme preparation. Upon the hydrolysis of this fluorogenic substrate, the resulting product, resorufin, can be excited at 573 nm and emits at 610 nm which can be detected by a standard fluorescence plate reader. […] The AC50 values were determined from concentration-response data modeled with the standard Hill equation. […]
(6) Detect the assay plate in a ViewLux plate reader (PerkinElmer) with Ex=365 nm and Em=440nm. […]

For the compound `Cc1c2ccncc2c(C)c2c1[nH]c1ccccc12`, the Potency is 35.5 µM (active).
Next, `CC[C@@]1(O)C(=O)OCc2c1cc1n(c2=O)Cc2cc3ccccc3nc2-1`: “inactive”.
